Data as given in PubChem BioAssay (Tox21).
“And” between values parts separate entries of the source, which are not always exact repeats. Identical values can stand only once. Values without a mark were called inactive. Results filed as inconclusive are left out. Entries that show only a call come without a potency. The source made the active and inactive calls. Unless noted, the call rests on the fitted dose curve; in most records, active means well fitted curve in the direction sought with a large enough effect in the repeat runs; inconclusive means weak or mixed curves; inactive means no such curve, though single readings can be large; an effect the other way counts as inactive or inconclusive.

Assay: qHTS assay to identify small molecule agonists of H2AX - cell viability counter screen (AID 1224847; calls by dose curve; further: nearly all actives have a fitted effect of over 30% in size; further: potency means the concentration at half of the fitted maximal effect)
Conditions: CHO-K1 viability, CellTiter-Glo luminescence, 3 h; series mostly up to 154 µM
How it was run: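 Wild-type CHO-K1 cells (10% FBS medium) were plated overnight at 37C, exposed to compounds at 15 concentrations for 3 hr at 37C (0.76% DMSO final), and viability was read as CellTiter-Glo luminescence after 30 min at room temperature.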

SMILES | Potency
C[C@]12C=CC3=C4CCC(=O)C=C4CC[C@H]3[C@@H]1CC[C@@H]2O | 89.2 µM (active) and 75.9 µM (active)
[Cl-].[Cl-].[Hg+2] | 17.8 µM (active) and 7.13 µM (active)
C=CCSSCC=C | inactive
Nc1ccc2c(c1)Cc1ccccc1-2 | inactive
NCCc1cc(O)c(O)cc1O | inactive
C[C@H](N)[C@H](O)c1ccc(O)c(O)c1 | inactive
CC(=O)NNc1ccccc1 | inactive
CCCCCCCCCCCC[N+](C)(C)CCOc1ccccc1 | 89.8 µM (active) and 49.2 µM (active)
C[C@@H]1C[C@@H]([C@H](O)CC2CC(=O)NC(=O)C2)C(=O)[C@@H](C)C1 | inactive
N#CC(C#N)=Cc1ccc(O)c(O)c1 | inactive
CN1C[C@H](C(=O)N[C@]2(C)O[C@@]3(O)[C@@H]4CCCN4C(=O)[C@H](Cc4ccccc4)N3C2=O)C=C2c3cccc4[nH]cc(c34)C[C@H]21 | inactive

Assay: qHTS assay to identify small molecule antagonists of the estrogen related receptor (ERR) signaling pathway from Tox21 library (AID 1224848); further: nearly all actives have a fitted effect of over 50% in size; further: potency means the concentration at half of the fitted maximal effect
Conditions: ERR reporter cell line, luciferase antagonist mode, 18 h; series mostly up to 92.4 µM
How it was run: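 Luciferase luminescence (ONE-Glo, 30 min room temperature) was the read-out. Cells of the NTP-supplied ERR line, 2,000 per well, were given 6 h at 37 C before compound addition in DMSO and 18 h exposure at 37 C.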

SMILES | Potency
CC[N+]1(C)CCCC(OC(=O)C(O)(c2ccccc2)c2ccccc2)C1 (centres undefined) | inactive
O=C(NCNC(=O)NC1C(=O)NC(=O)N1CO)NC1C(=O)NC(=O)N1CO (centres undefined) | inactive
O=[N+]([O-])O[C@H]1CO[C@H]2[C@@H]1OC[C@H]2O[N+](=O)[O-] | inactive
Nc1ccc2c(c1)Cc1ccccc1-2 | inactive
C[C@H](N)[C@H](O)c1ccc(O)c(O)c1 | inactive
C[C@]12CC[C@H]3[C@@H](CCC4=CC(=O)CC[C@@H]43)[C@@H]1CC[C@@H]2OC(=O)CCc1ccccc1 | inactive
C=C(Cl)Cl | inactive
CCC1(C2=NCCN2)Cc2ccccc2O1 (centres undefined) | inactive
CCOC(=O)c1cn2nc(OP(=S)(OCC)OCC)cc2nc1C | 34.4 µM (active)
CC(=O)NNc1ccccc1 | 4.82 µM (active)
CN(C)c1ccc(N=O)cc1 | inactive
CCCCCCCCCCCC[N+](C)(C)CCOc1ccccc1 | 19.3 µM (active) and 21.1 µM (active)
CCNC(=O)NC(=O)/C(C#N)=N/OC | inactive
CC(C)(C)OOC(C)(C)CCC(C)(C)OOC(C)(C)C | inactive
C[C@@H]1C[C@@H]([C@H](O)CC2CC(=O)NC(=O)C2)C(=O)[C@@H](C)C1 | 682 nM (active) and 545 nM (active) and 750 nM (active)
O=[N+]([O-])/C=C/c1ccccc1 | 22 µM (active)

Assay: qHTS assay to identify small molecule agonists of the estrogen related receptor (ERR) signaling pathway from Tox21 library (AID 1224849; calls by dose curve; further: nearly all actives have a fitted effect of over 15% in size)
Conditions: ERR reporter cell line, ONE-Glo luciferase, 18 h; at 42.5 µM (top of the series)
How it was run: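 Luciferase activity in ERR pathway reporter cells served as the agonist readout; exposure lasted 18 h at 37 C, with ONE-Glo detection after 30 min at room temperature.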

SMILES | activity change, positive = activation
CC[N+]1(C)CCCC(OC(=O)C(O)(c2ccccc2)c2ccccc2)C1 (centres undefined) | 6.13%
C=CCN1C[C@H](C)N([C@H](c2ccc(C(=O)N(CC)CC)cc2)c2cccc(OC)c2)C[C@H]1C | -5.94%
O=[N+]([O-])O[C@H]1CO[C@H]2[C@@H]1OC[C@H]2O[N+](=O)[O-] | 4.43%
COc1ccc(C(=O)c2c(C)n(CCN3CCOCC3)c3ccccc23)cc1 | -28.1%
C[C@]12CC[C@H]3[C@@H](CCC4=CC(=O)CC[C@@H]43)[C@@H]1CC[C@@H]2OC(=O)CCc1ccccc1 | 10.2%
CCC1(C2=NCCN2)Cc2ccccc2O1 (centres undefined) | 5.71%
CCCCCCCCCCCC[N+](C)(C)CCOc1ccccc1 | -65.5%
C[C@@H]1C[C@@H]([C@H](O)CC2CC(=O)NC(=O)C2)C(=O)[C@@H](C)C1 | -64.4%

Same assay, conditions: ERR reporter cell line, ONE-Glo luciferase, 18 h; at 92.4 µM (top of the series)

SMILES | activity change, positive = activation
O=C(NCNC(=O)NC1C(=O)NC(=O)N1CO)NC1C(=O)NC(=O)N1CO (centres undefined) | 3.53%
Nc1ccc2c(c1)Cc1ccccc1-2 | -8.59% (active)
C=C(Cl)Cl | -0.979%
CCOC(=O)c1cn2nc(OP(=S)(OCC)OCC)cc2nc1C | -40.1%
CC(=O)NNc1ccccc1 | -40.3%
CN(C)c1ccc(N=O)cc1 | -55.7% (active) and -48.2% (active)
CCCCCCCCCCCC[N+](C)(C)CCOc1ccccc1 | -76.3%
CCNC(=O)NC(=O)/C(C#N)=N/OC | -6.66%
CC(C)(C)OOC(C)(C)CCC(C)(C)OOC(C)(C)C | 2.37%
C[C@@H]1C[C@@H]([C@H](O)CC2CC(=O)NC(=O)C2)C(=O)[C@@H](C)C1 | -74.2% and -68.3%
O=[N+]([O-])/C=C/c1ccccc1 | -76.3% and -54.1%

Assay: qHTS RealTime-Glo MT Cell Viability Assay in HepG2 cells - 24 hour (AID 1224867); further: nearly all actives have a fitted effect of over 50% in size; further: potency means the concentration at half of the fitted maximal effect
Conditions: RealTime-Glo luminescence; series mostly up to 76.8 µM
How it was run: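 qHTS, HepG2, 600 cells/well, RealTime-Glo (NanoLuc + prosubstrate) added with cells; 5 h preincubation; DMSO compound addition; 37 C; luminescence at 0/8/16/24/32/40 h.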

SMILES | Potency
C[C@]12C=CC3=C4CCC(=O)C=C4CC[C@H]3[C@@H]1CC[C@@H]2O | inactive
CC[N+]1(C)CCCC(OC(=O)C(O)(c2ccccc2)c2ccccc2)C1 (centres undefined) | inactive
OCC1CO1 (centres undefined) | inactive
C=CCN1C[C@H](C)N([C@H](c2ccc(C(=O)N(CC)CC)cc2)c2cccc(OC)c2)C[C@H]1C | inactive
O=C(NCNC(=O)NC1C(=O)NC(=O)N1CO)NC1C(=O)NC(=O)N1CO (centres undefined) | inactive
O=C(N/N=C/c1ccc([N+](=O)[O-])o1)c1cc([N+](=O)[O-])cc([N+](=O)[O-])c1O | inactive
O=[N+]([O-])O[C@H]1CO[C@H]2[C@@H]1OC[C@H]2O[N+](=O)[O-] | inactive
CCSCc1ccccc1OC(=O)NC | inactive
Nc1ccc2c(c1)Cc1ccccc1-2 | inactive
NCCc1cc(O)c(O)cc1O | inactive
COc1ccc(C(=O)c2c(C)n(CCN3CCOCC3)c3ccccc23)cc1 | inactive
C[C@]12CC[C@H]3[C@@H](CCC4=CC(=O)CC[C@@H]43)[C@@H]1CC[C@@H]2OC(=O)CCc1ccccc1 | inactive
C=C(Cl)Cl | inactive
CCC1(C2=NCCN2)Cc2ccccc2O1 (centres undefined) | inactive
CCOC(=O)c1cn2nc(OP(=S)(OCC)OCC)cc2nc1C | inactive
CC(=O)NNc1ccccc1 | inactive
CN(C)c1ccc(N=O)cc1 | 55.1 µM (active) and 38.9 µM (active)
C1CCNCC1 | inactive
CC(Cc1ccccc1)NCc1ccccc1Cl (centres undefined) | inactive
CCCCCCCCCCCC[N+](C)(C)CCOc1ccccc1 | 21.9 µM (active) and 9.52 µM (active)
c1ccc2sc(SNC3CCCCC3)nc2c1 | inactive
CC(C)(C)OOC(C)(C)CCC(C)(C)OOC(C)(C)C | inactive
C[C@@H]1C[C@@H]([C@H](O)CC2CC(=O)NC(=O)C2)C(=O)[C@@H](C)C1 | inactive
N#CC(C#N)=Cc1ccc(O)c(O)c1 | inactive
CN(C)N | inactive
Cc1ccc(N)c(C)c1 | inactive
CCCCCCCCP(=O)(O)O | inactive
O=[N+]([O-])/C=C/c1ccccc1 | 44.4 µM (active) and 19.5 µM (active)
